This note sets out measurements from PubChem BioAssay.

Values joined by “and” are separate entries in the source; they are usually repeats but may differ in a detail not shown here. Identical values can stand only once. Active and inactive are the calls of the source.

For assay [1], the target named is Albumin (Bos taurus) (UniProt P02769). The experiment in a line: compounds binding labelled BSA control protein – biochemical, small-molecule microarray, Alexa647 label, 635/667 nm fluorescence, artefact control for SMM control protein annotation, profiling panel (AID 1118).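 Further: score merges 667 nm emission intensity and signal-to-noise per printed compound spot.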 The note with it: BSA-A647 binding, fluorescence 635 nm, higher = more signal.
Sequence of Albumin (Bos taurus) (P02769 whole entry, looked up): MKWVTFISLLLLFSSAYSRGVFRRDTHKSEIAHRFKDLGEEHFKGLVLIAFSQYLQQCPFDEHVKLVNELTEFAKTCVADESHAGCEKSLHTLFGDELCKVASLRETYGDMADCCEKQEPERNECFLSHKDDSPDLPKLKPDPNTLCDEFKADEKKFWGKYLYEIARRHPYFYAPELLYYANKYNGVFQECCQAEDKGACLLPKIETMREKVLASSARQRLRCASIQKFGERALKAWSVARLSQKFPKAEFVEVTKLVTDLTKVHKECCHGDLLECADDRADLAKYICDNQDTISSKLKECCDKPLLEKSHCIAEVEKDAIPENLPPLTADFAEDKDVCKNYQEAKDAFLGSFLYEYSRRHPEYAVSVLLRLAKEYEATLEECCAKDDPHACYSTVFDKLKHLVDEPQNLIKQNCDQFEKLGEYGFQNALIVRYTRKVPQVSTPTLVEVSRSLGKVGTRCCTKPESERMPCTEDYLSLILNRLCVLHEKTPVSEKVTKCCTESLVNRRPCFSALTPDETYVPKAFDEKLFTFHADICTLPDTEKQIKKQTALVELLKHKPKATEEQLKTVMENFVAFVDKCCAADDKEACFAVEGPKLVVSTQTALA
Assay [2] can be described thus: probe aXIP binding to arrayed compounds – biochemical, NeuroSMM set, 635/667 nm fluorescence, primary screen (AID 1119).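 Further: probe is the protein aXip251-270 applied at 1 µg/mL to compound-printed slides; binding of probe to printed compounds measured as 667 nm fluorescence plus signal to noise.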 To be noted: small-molecule microarray, higher = more signal, called active from +8 up or from −8 down.
Assay [3] in a line: probe aNOTCH3 binding on compound microarray – biochemical, small-molecule microarray, 635/667 nm fluorescence, primary screen (AID 1120).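 Further: probe is a biotin-tagged antibody raised against NOTCH3 rather than NOTCH3 protein; score merges spot fluorescence near 667 nm with spot signal to noise.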 The note with it: higher = more signal.
Assay [4] can be described thus: probe aNOTCH2 binding on compound microarray – biochemical, small-molecule microarray, 635/667 nm fluorescence, primary screen (AID 1121).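 Further: score merges feature fluorescence read at 667 nm with its signal to noise.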 The note with it: higher = more signal.
The target of assay [5] is Carbonic anhydrase 2 (Homo sapiens) (UniProt P00918). In words: compounds binding carbonic anhydrase 2 – biochemical, small-molecule microarray, Alexa647-labelled CAII, profiling panel (AID 1122). To be noted: CAII-A647 binding fluorescence, higher = more signal.
Assay [6] in a line: COS7 lysate on small-molecule microarray, probe aHis, 635 nm (AID 1123).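 Further: z-score combines 667nm fluorescence intensity with signal-to-noise per printed compound spot.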 The note with it: COS7 cell lysate, fluorescence, higher = more signal.
Assay [7] in a line: probe aLAP1 signal on lysate-treated microarray – cell lysate, small-molecule microarray, COS7 lysate, primary screen (AID 1124).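 Further: lysate comes from COS7 cells expressing LAP1 and is applied at 0.3 µg/mL; score merges spot fluorescence near 667 nm with signal-to-noise over triplicate slides.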 The note with it: probe aLAP1, fluorescence, higher = more signal.
For assay [8], the system named is Sam68 (KHDRBS1). In words: compounds binding KHDRBS1 protein – biochemical, small-molecule microarray, 635 nm fluorescence, primary screen (AID 1125).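 Further: score merges 667 nm channel intensity with signal to noise over triplicate slides.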 The note with it: higher = more signal.
In assay [9] the test system is Chordin-like protein 2 (CHRDL2). The experiment in a line: compounds binding chordin-like 2 – biochemical, small-molecule microarray, 635 nm fluorescence, primary screen (AID 1126).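 Further: printed compound slides probed with Chrdl2 protein at 4 µg/mL for 1 h at 4 C; score merges 667 nm emission intensity with signal to noise over three replicate slides.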 The note with it: fluorescence 635 nm, higher = more signal.
Assay [10] deals with Concanavalin-A (Canavalia ensiformis) (UniProt P02866). In words: compounds binding concanavalin A lectin – biochemical, small-molecule microarray, Alexa647 label, 635 nm, artefact control for SMM control protein annotation, primary screen (AID 1127).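 Further: z combines 667 nm emission intensity with signal-to-noise across three replicate slides.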 The note with it: ConA-A647 binding fluorescence, higher = more signal.
Sequence of Concanavalin-A (Canavalia ensiformis) (P02866 whole entry, looked up): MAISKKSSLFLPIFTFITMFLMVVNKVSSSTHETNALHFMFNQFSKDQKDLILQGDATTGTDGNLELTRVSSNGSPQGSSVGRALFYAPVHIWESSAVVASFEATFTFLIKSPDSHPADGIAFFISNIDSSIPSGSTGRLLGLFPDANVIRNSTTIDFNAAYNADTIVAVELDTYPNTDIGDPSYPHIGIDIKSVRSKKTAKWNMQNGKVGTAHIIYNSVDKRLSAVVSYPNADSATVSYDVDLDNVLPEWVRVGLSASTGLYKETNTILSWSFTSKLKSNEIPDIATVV

As for `Cc1cc2c(nc1C)CCCN2CC(O)CN1CCCc2nc(-c3ccc(Br)cc3)ccc21` (stereo not given), the composite z-score is -0.473 and 0.163 in assay [1]; 0.569 and 0.969 in assay [3]; 0.174 and 0.519 in assay [4]; 0.492 and 0.401 in [5]; 0.531 and 1.25 in assay [6]; 0.741 and 0.489 in [7]. Further, the composite z-score in assay [8] was 1.29; in assay [9], 0.955 and 1.08; in [10] it was 0.975 and 1.03. The composite Z-score in assay [2] is 2.2 (inactive) and 4.49 (inactive).

With `COC(=O)C1=C(C)N(Cc2ccccc2)[C@]23O[C@](C(=O)OC)(C(=O)N2[C@@H]1c1ccccc1)[C@@H](c1ccccc1)[C@@H]3C(=O)c1ccccc1`, the composite z-score in assay [1] is 0.711 and -0.334; in [3] it was -0.0111 and -0.0048; in [4], -0.119 and -0.0974; in assay [5], 0.179 and 0.178; in assay [6], 0.49 and 0.258; in assay [7] it was 0.315 and -0.144. Further, the composite z-score is 0.661 and -0.776 in assay [8]; 0.189 and 0.843 in [9]; 0.675 and 0.142 in assay [10]. Besides, the composite Z-score in [2] is -0.0461 (inactive) and 0.0162 (inactive).

As to `COC(=O)c1c2oc(c1C(=O)OC)C(=O)N[C@@H](Cc1ccccc1)Cn1cc(nn1)C1(CCCCC1)NC(=O)N[C@H](CO)CC2`, the composite z-score in assay [1] was -0.14 and 0.517; in [3], 0.13 and 0.0613; in [4] it was 0.0165 and -0.0761; in assay [5], 0.713 and -0.0749; in assay [6], 1.72 and 0.833; in assay [7], 0.376 and 0.0667. In addition, the composite z-score is 1.08 and 0.939 in assay [8]; 0.518 and 0.124 in assay [9]; 0.634 and 0.427 in assay [10]. Moreover, the composite Z-score in assay [2] was 0.167 (inactive) and 0.77 (inactive).

`COC(=O)C1=C(C)N(Cc2ccccc2)C2=C3C(=O)CCC[C@@H]3[C@@](O)(C(=O)OC)C(=O)N2[C@@H]1c1ccccc1`: the composite z-score was 0.0476 and 0.354 in [1]; -0.0077 and 0.178 in assay [3]; -0.125 and -0.114 in assay [4]; 0.362 and 0.0465 in [5]; 0.0949 and 0.111 in assay [6]; -0.0012 and 0.0654 in assay [7]. The composite z-score is 0.368 and -0.0561 in assay [8]; 0.674 and 0.24 in assay [9]; 0.596 and -0.917 in [10]. The composite Z-score in assay [2] was -0.0521 (inactive) and -0.191 (inactive).

As to `CC[C@@H]1C(Sc2ccccc2)C(C(=O)O)[C@H](c2ccc(C)cc2)N1S(=O)(=O)c1ccc(C)cc1` (stereo not given in full), the composite z-score is 0.978 and 0.899 in assay [1]; 0.411 and -0.022 in [3]; 0.0739 and -0.0635 in [4]; 0.232 and 0.755 in [5]; 0.893 and 2.52 in assay [6]; 0.541 and 0.418 in [7]. Besides, the composite z-score in [8] is 1.33 and 1.3; in assay [9], -0.682 and -0.367; in assay [10], 1.22 and 1.09. Moreover, the composite Z-score in assay [2] is 0.242 (inactive) and 1.85 (inactive).

Regarding `C=CCN(Cc1ccccc1)C(=O)C(c1cccs1)N(C(=O)/C=C\C(=O)O)c1c(Cl)cccc1CO` (stereo not given), the composite z-score was -0.248 and -1.84 in [1]; -0.437 and -0.491 in assay [3]; -0.155 and -0.0772 in assay [4]; -0.393 and -0.843 in [5]; -0.665 and -0.537 in assay [6]; -0.657 and -0.277 in assay [7]. The composite z-score was -0.84 and -2.12 in assay [8]; -1.64 and -2.62 in assay [9]; -1.52 and -1.86 in [10]. In addition, the composite Z-score in [2] is 0.0723 (inactive) and -1.07 (inactive).

For `C=CC[C@@H](O)c1ccc(O)c(F)c1`, the composite z-score is 0.27 and 0.242 in [1]; -0.478 and -0.553 in assay [3]; -0.214 and -0.196 in assay [4]; 0.818 and 0.758 in assay [5]; -0.301 and -0.323 in assay [6]; -0.0711 and -0.495 in assay [7]. The composite z-score in [8] is -0.601 and -0.896; in [9] it was -1.22 and -1.15; in assay [10] it was -1.51 and -1.15. The composite Z-score in assay [2] was 0.276 (inactive) and 0.895 (inactive).

On to `C=CCN(CCCC)C(=O)C1N(c2c(Cl)cccc2CO)C(=O)C2C(C(=O)O)C3C=CC21O3` (stereo not given), for which the composite z-score in assay [1] was -0.817 and -0.128; in assay [3], -0.408 and 0.539; in assay [4], -0.173 and 0.608; in [5], -0.748 and 0.955; in assay [6], -0.455 and 1.89; in assay [7], -0.111 and -0.125. In addition, the composite z-score was -0.818 and -1 in [8]; -1.4 and -1.99 in [9]; -1.69 and -2.68 in assay [10]. Further, the composite Z-score in assay [2] is -0.533 (inactive) and 0.273 (inactive).
